# Screens as filed in PubChem.
# Jurkat NFkB inh = lowers PMA/ionomycin-induced NF-kB signal in Jurkat cells. PMA/ionomycin-induced NF-kB luciferase reporter, luminescence. inhibition, % at 4 µM. 0.53% of 330,000 active. AID 435003; in the data active = inhibition above about 50%
# Gli-Sufu block = Gli-Sufu pathway antagonism; AID 588413; 0.74% of 340,000 active; inhibition, % at 5 µM; Sufu-KO-LIGHT fibroblasts, Gli luciferase reporter luminescence;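 active = inhibition above about 55%, limit read from the data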;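 also: 0% = DMSO-treated cells and 100% = wells with medium but no cells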
# NR2F2 inh = NR2F2 (human) inhibition, primary screen; 0.7% of 370,000 active; HEK293T NGFI-A luciferase reporter, luminescence; P24468; inhibition, % at 8.6 µM;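 active = inhibition above a per-plate cutoff, mean inhibition of test wells between control levels plus 3 SD, cut at about 38% in these data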;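 also: cells cotransfected with COUP-TFII expression vector driving the NGFI-A reporter; 0% = median of COUP-TF2 test wells and 100% = reporter-only cells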
# GalR3 antagonist = antagonists of human GalR3. AID 651719. HEK293 GalR3-CNG cAMP membrane potential fluorescence; galR3 body fused to GalR1 C-terminus. inhibition, % at 3 µM. O60755. 0.44% of 360,000 active;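 active = inhibition above the screen-wide average plus 3 SD, cut at about 13% in these data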;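 also: forskolin and galanin both at EC90 stimulate the cells; cAMP rise reported by CNG channel membrane potential dye signal; 0% = forskolin plus galanin with DMSO and 100% = forskolin alone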
# Target sequence (O60755 1-299 limits assumed): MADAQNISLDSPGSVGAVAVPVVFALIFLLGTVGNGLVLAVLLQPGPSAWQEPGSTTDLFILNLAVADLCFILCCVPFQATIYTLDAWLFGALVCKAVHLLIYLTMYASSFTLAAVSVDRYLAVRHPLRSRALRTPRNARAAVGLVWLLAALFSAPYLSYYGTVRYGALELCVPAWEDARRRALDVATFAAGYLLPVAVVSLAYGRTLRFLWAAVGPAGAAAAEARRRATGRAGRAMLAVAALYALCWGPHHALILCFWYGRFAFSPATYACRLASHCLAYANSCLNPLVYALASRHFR
# 697 NFkB inh = lowers PMA/ionomycin-induced NF-kB signal in 697 B cells; 697 B-cell NF-kB luciferase reporter, 16 h; 0.33% of 330,000 active; inhibition, % at 4 µM; in the data active = inhibition above about 35%
# Jurkat NFkB conf = inhibitors of the PMA/ionomycin-induced NF-kB reporter in Jurkat cells, retest. shares compounds with Jurkat NFkB inh. AID 435020. Jurkat NF-kB luciferase, 16 h. 27% of 2,700 active. inhibition, % at 4 µM;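 active = inhibition reaching about 45% at 4 µM in either replicate, limit read from the data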;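 also: plate controls were PMA/ionomycin stimulated DMSO wells for no effect and unstimulated DMSO wells for full effect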
# * marks the source's active call; other numbers are inactive results; · = not tested or not shown. Rows were chosen to be rich in hits. Some 2% of all compounds tested hit in one or more screens of this group.
SMILES,Jurkat NFkB inh,Gli-Sufu block,NR2F2 inh,GalR3 antagonist,697 NFkB inh,Jurkat NFkB conf
CC(C)N1CCC(=NNc2ccc(S(=O)(=O)N3CCOCC3)cc2[N+](=O)[O-])CC1,11,9,12,0,14,·
C/C(N)=C(/C#N)C(=O)CSc1nnc(-c2ccccc2Br)o1,-156,-88,-57,-1,-217,-116
CCCCCCCCC[n+]1cccc2c3ccccc3ccc21,71*,-1,·,·,-23,68*
O=C(NCc1ccco1)C1CC(c2cc(C(F)(F)F)cc(C(F)(F)F)c2)=NO1 (stereo not given),62*,9,10,4,-28,20
COc1ccc(S[C@]2(C(=O)N(C)C)CC(=O)N(C(=O)Nc3ccc(C)c(Cl)c3)[C@@H]2c2ccc(OC)cc2)cc1,·,·,15,·,·,·
Cc1[nH]c2ccccc2c1/C=N/NC(=O)c1cccs1,-30,-6,-87,-7,28,·
Cc1ccc(NC(=O)/C(Cl)=C\c2ccccc2)cc1,-223,-120,-53,-3,-102,-126
COc1ccc(-c2noc(C3CCCN(C(=O)Nc4ccc5c(c4)OCO5)C3)n2)cc1 (stereo not given),·,·,12,·,·,·
O=C(c1ccc2c(c1)OCCO2)N1CCN(c2ccc([N+](=O)[O-])cc2)CC1,56*,·,·,·,7,-12
COc1ccccc1-c1nnc2n1N=C(c1ccc(O)c(O)c1)CS2,81*,50,·,·,16,55*
COCCCN1C(=O)[C@H](CC(=O)NCc2cccc(C(F)(F)F)c2)[C@]2(C(=O)OC)CCCCC=C12,·,·,5,·,·,·
Cc1cc(NC(=O)CSc2nc(-c3ccco3)cc(C(F)(F)F)n2)n(-c2ccccc2)n1,45,2,6,-3,-47,·
COC(=O)[C@H](C(C)C)N(Cc1cn(Cc2ccccc2)nn1)S(=O)(=O)c1ccccc1Br,·,·,4,·,·,·
CC(=O)OCCCNc1cc(Sc2nc3ccccc3s2)c2nonc2c1[N+](=O)[O-],13,6,·,·,8,·
C/C(=N\NC(=O)c1cc(C)nc2ccccc12)c1ccccn1,95*,90*,-25,-6,-77,45*
COc1cc2ccc(-c3ccc4ccccc4n3)cc2cc1OC,·,·,-23,1,·,·
COC(=O)[C@]12C[C@H](CC(=O)NCCCCc3ccccc3)C(=O)N(Cc3cccc4ccccc34)C1=C[C@H](C(C)C)O[C@@H]2C1CC1,·,·,22,·,·,·
Nn1c(SCC(=O)NC2CCCCC2)nnc1-c1cc(-c2ccccc2)n[nH]1,·,·,-25,·,·,·
COc1ccc2c(c1)CCCN2C(=O)C1CCCN(S(=O)(=O)c2cc(OC)ccc2OC)C1 (stereo not given),·,·,-1,·,·,·
Cc1ccc(C(=O)Nc2ccc3c4c(cccc24)CC3)cc1[N+](=O)[O-],85*,-1,3,-1,-22,13
CCC[C@H]1[C@@H](NC(=O)c2ccc(OC)cc2)CC[C@@]23CCCN2C(=O)CCC[C@@H]13,·,·,7,·,·,·
CCC(C)CNC(=O)c1cn(C(C)c2ccccc2)nn1 (stereo not given),·,·,-16,·,·,·
COc1ccc(C(=S)N2CCN(c3cccc(Cl)c3)CC2)c(OC)c1,63*,9,0,-6,-38,-5
CCCNC(=O)C1CC(=O)N(c2ccc(OCc3ccc(F)cc3)cc2)C1 (stereo not given),-152,-52,-50,-10,-33,-75
COc1ccccc1NC(=O)COC(=O)Cn1cnc2c1c(=O)n(C)c(=O)n2C,60*,-6,2,-4,-1,6
SMILES,Jurkat NFkB inh,Gli-Sufu block,NR2F2 inh,GalR3 antagonist,697 NFkB inh,Jurkat NFkB conf
CC(C)c1cc(C(C)C)c(S(=O)(=O)NCC(=O)N2CCN(c3ncccn3)CC2)c(C(C)C)c1,·,·,-13,·,·,·
CC(=O)c1cc2c(cc1NC(=O)c1cc(C)nn1-c1ccccc1)OCO2,55*,15,-9,3,-63,24
CN=c1scc(-c2cccs2)n1/N=C/c1ccc(O)c(O)c1O,-54,-67,-2,0,-248,·
Cn1c(=O)oc2cc(S(=O)(=O)N3CCCc4ccccc43)ccc21,55*,39,-7,·,-47,32
CCN(CC)CC(=O)Nc1ccc(C)cc1C(=O)c1ccccc1,11,8,7,-8,4,·
CC(C)(C)N(Cc1cn(CC2CCCCC2)nn1)S(=O)(=O)c1ccc(F)cc1Br,·,·,2,·,·,·
CC(C)c1ccc(C(=O)N(c2ccccn2)C(C)c2ccco2)cc1 (stereo not given),-165,-11,-44,-3,-46,-78
CCC(=O)N(C)C[C@@H]1[C@H](c2ccc(C3=CCCCC3)cc2)[C@H](CO)N1C(=O)CC,·,·,-7,·,·,·
O=C(NCc1ccco1)C1CCCN(S(=O)(=O)c2ccc([N+](=O)[O-])cc2)C1 (stereo not given),·,·,8,·,·,·
COc1ccc2oc(=Nc3cc(F)ccc3F)c(C(N)=O)cc2c1,65*,-11,-30,-6,-64,25
Cc1c(C(C)c2ccccc2O)c2ccccc2n1C (stereo not given),·,·,3,·,·,·
COc1ccc(NC(=O)c2ccc(Br)o2)cc1,-64,-89,-42,-7,-43,·
COC(=O)c1[nH]c2ccc(Br)cc2c1NC(=O)CN1CCN(C2CCCCC2)CC1,68*,16,-4,-6,-1,46*
Cc1cccc(NC(=O)N2CCC(N(C)CCC(C)C)CC2)c1,·,·,1,·,·,·
C=C(C)COc1ccc(-c2n[nH]c(C)c2-c2ccc(Br)cc2)c(O)c1,50*,-4,-10,-5,-19,26
COc1ccccc1CC(=O)Nc1nc(-c2ccc(F)c(F)c2)cs1,15,0,0,-9,1,·
O=C(N1CCC(n2nc(-c3ccccc3)oc2=O)CC1)C1(c2ccccc2)CCCC1,·,·,-2,·,·,·
CCCCCCCCCCCCCCCC[n+]1ccc(/C=N/O)cc1,80*,73*,38*,1,9,54*
Cc1ccc(C(=O)N2CCCC(CCC(=O)N3CCN(c4ccccn4)CC3)C2)cc1C (stereo not given),7,10,31,-6,-19,·
O=C1NC(=Nc2ccccc2Cl)S/C1=C\c1ccc(C(=O)O)cc1,-2,4,-8,-8,1,·
CN(C)c1ccc(N=Nc2nccs2)cc1,·,·,-50,-2,·,·
COC(=O)c1ccc(/C=C/c2nc3ccccc3c(=O)[nH]2)cc1,-112,-14,-18,-9,-43,·
COCCCN1C(=O)[C@H](CC(=O)N2CCC(c3ccccc3)CC2)[C@]2(C(=O)OC)CCCCC=C12,·,·,8,·,·,·
Cc1ccc(C)c(C(=O)CN2C(=O)NC3(CCC(C)CC3)C2=O)c1 (stereo not given),64*,-4,1,-2,-68,8
COc1ccccc1N1CCN(C(=O)c2ccc(-c3ccc(Cl)cc3)o2)CC1,63*,-3,4,-3,-48,53*
CC(=O)c1c(C)[nH]c(C(=O)N2CCN(C(=O)c3ccco3)CC2)c1C,12,-10,7,2,18,·
